# Measurements as given in PubChem BioAssay AID504832 (National Center for Advancing Translational Sciences (NCATS), 2011).
# The whole screen tested about 310,000 compounds, of which about 18,000 (5.8%) were called active. About 22% were inconclusive and are not listed. The full list was thinned out, with actives kept by preference. Values without a mark were called inactive. Calls come from the whole dose curve; as a rule, active = well fitted inhibition curve with a large enough effect; inconclusive = small, poorly fitted or top-dose-only effect, or another doubt; inactive = no such curve, though single readings can be large or run the other way.
# Assay: Primary qHTS for delayed death inhibitors of the malarial parasite plastid, 48 hour incubation
# Settings: P. falciparum luciferase growth in erythrocytes; series mostly up to 28.7 µM; activity change, negative = inhibition: at the top concentration
# Excerpt: The goal of this screen is to discover new antimalarial compounds that act by inhibiting the development of the apicoplast in the malarial parasite Plasmodium falciparum. The biochemical processes that make this organelle essential for erythrocytic stage parasites are not well understood. However, antibiotics such as azithromycin and tetracycline, which target the apicoplast translational machinery, have a potent antimalarial effect.
# We have developed a cell-based assay that measures parasite growth based on the expression of an integrated copy of a firefly luciferase reporter. To detect small molecules that cause this "delayed death" phenotype, erythrocytes infected with the luciferase-expressing parasites were incubated with compounds for either one or two generations, corresponding to 48 and 96 hours, respectively. Compounds that inhibit parasite growth in the second generation, but not the first, should be enriched in antimalarials that target the apicoplast. Growth inhibition is detected by a decrease in luciferase activity.
# Assay Provider: David Fidock and Eric Ekland, Columbia University
# Keywords: NIH Roadmap, MLPCN, MLI, MLSMR, qHTS, NCGC, qHTS, malaria, luciferase, viability
# Four microliters of culture medium (RPMI 1640 with 0.5% w/v Albumax (GIBCO), 24 mM sodium bicarbonate and 10 ug/mL gentamycin) were dispensed by a Multi-drop Combi into white solid 1536-well plates (Grenier) and 23 nL compound was added by a pin tool. Four microliters of infected erythrocytes (2% hematocrit, 0.1% parasitemia final concentration) in culture medium were dispensed and the plates incubated for 48 hours at 37 C in 5% CO2. Two microliters of luciferase detection reagent was added and luminescence was detected by a ViewLux (PerkinElmer) reader.
# % is set by controls: 0 for no effect and ±100 for the full control effect; potency is the fitted concentration of half-maximal effect.
SMILES,"activity change, negative = inhibition",Potency
CC(C)OC(=O)CN1C(=O)c2ccccc2C1=O,11.9%,–
Cc1cc2nc3c(=O)n(Cc4ccccc4)c(=O)[nH]c3nc2cc1N,-1.25%,–
Cc1ccc(CN(CC(=O)NCC2CCCO2)S(=O)(=O)c2ccc(C)cc2)cc1 (stereo unspecified),6.34%,–
CCN1/C(=C/C(=S)Nc2ccccc2)Sc2ccccc21,4.72%,–
COCCn1c(SCC(=O)N2CCCCCC2)nc2c(c1=O)SCC2,-12.2%,–
Cc1cc(S(=O)(=O)NCc2ccccn2)c(Cl)cc1Cl,-17.7%,–
CCCC[C@@H]1CN=C(N)N1CCc1cc(C(F)(F)F)cc(C(F)(F)F)c1,–,5.22 µM (active)
CC(C)C(c1nnnn1C(C)(C)C)N1CCN(Cc2cccnc2)CC1 (stereo unspecified),-2.9%,–
COc1ccc(C(=O)/C=C/c2cccnc2)c(OC)c1,–,11.7 µM (active)
O=C(CCl)Nc1ccc(Sc2ccc(NC(=O)CCl)cc2)cc1,–,3.29 µM (active)
CS(=O)(=O)N(CC(=O)N1CCN(Cc2ccc3c(c2)OCO3)CC1)c1ccc2c(c1)OCO2,-6.02%,–
CC(C)CCNC(=O)C1CCCN(S(=O)(=O)c2ccc(F)cc2)C1 (stereo unspecified),-11.9%,–
CCOc1ccc(NC(=O)COC(=O)C2CCC(=O)N2)c([N+](=O)[O-])c1 (stereo unspecified),-2.02%,–
CCC(C(=O)NCc1cccnc1)n1nc(C)c2sc3ccccc3c2c1=O (stereo unspecified),9.32%,–
CCCCC(=O)Nc1nc(C)c(-c2csc(Nc3ccc(Cl)cc3)n2)s1,–,4.65 µM (active)
COc1ccc(C(=O)CCC(=O)Nc2cccnc2)c(OC)c1,-5.35%,–
CC(C)c1ccc2c(c1)c(SC(C)(C)C)c(CC(C)(C)C(=O)O)n2Cc1ccc(Cl)cc1,–,8.28 µM (active)
COC(=O)c1ccc(S(=O)(=O)N2CCc3ccccc3C2)cc1,18.3%,–
COc1cccc(C(=O)N2CCCC(CCC(=O)NCc3ccc(F)c(F)c3)C2)c1 (stereo unspecified),-0.317%,–
O=C(CC1Nc2ccccc2NC1=O)Nc1ccccc1NC(=O)CC1Nc2ccccc2NC1=O (stereo unspecified),76.8%,–
S=c1[nH]nc(-c2cc(-c3ccsc3)n[nH]2)n1-c1ccccc1,25.4%,–
CCn1c(=O)c(C(=O)NCc2ccc3c(c2)OCO3)c(O)c2ccccc21,9.48%,–
CN(C)c1nc(=Nc2cccc(Cl)c2)ss1,–,1.04 µM (active)
O=C(CNCc1cccs1)Nc1cc(S(=O)(=O)N2CCCC2)ccc1Cl,-41.9%,–
CSCCC(NC(=O)COc1ccccc1)C(=O)OCCOc1ccc(F)cc1 (stereo unspecified),-6.23%,–
Cc1cc(CNC(=O)C2CCC(=O)N(CCc3ccc(Cl)cc3)C2)no1 (stereo unspecified),-6.17%,–

SMILES,"activity change, negative = inhibition",Potency
NC(=O)c1cc(S(=O)(=O)N2CCCC2)ccc1OCc1ccc(F)cc1,-18.6%,–
CCOC(=O)c1c(C)[nH]c(C(=O)OCC(=O)N2CCCC2=O)c1C,2.47%,–
Cc1ccc(C)c(S(=O)(=O)Nc2cc(C)on2)c1,10.4%,–
CS(=O)(=O)c1sc(C(=O)NC(=S)Nc2ccc(OC(F)(F)F)cc2)c2c1C=CCC2,–,2.62 µM (active)
CCOc1cccc(SCc2noc(C(=O)NC(C)C)c2C(=O)O)c1,21.5%,–
Cc1ccsc1C(=O)NC1CCCCC1C (stereo unspecified),-9.34%,–
COc1ccc(OCC(O)CN(C)C(=O)C(C)Oc2ccccc2)cc1 (stereo unspecified),-15.8%,–
Cc1csc(NC(=O)CSc2nnc(-c3cccnc3)o2)n1,6.46%,–
CCOC(=O)N1CCN(C(=O)COC(=O)c2cccc(S(C)(=O)=O)c2)CC1,22.3%,–
CCn1c(C(O)c2cc(OC)ccc2OC)nc2ccccc21 (stereo unspecified),1.05%,–
CCOc1ncccc1C(=O)OCC(=O)NC1CC1,18.9%,–
COc1ccccc1OCC(=O)Nc1c2c(nn1-c1ccc(F)cc1)CS(=O)(=O)C2,–,10.4 µM (active)
Cc1cc(S(=O)(=O)NC2CCCC2)ccc1-n1cnnn1,-4.46%,–
COc1ccccc1C(C)NC(=O)Cc1ccsc1 (stereo unspecified),-12.4%,–
CCN(CC)S(=O)(=O)c1ccc(N2CCOCC2)c(NC(=O)C2COc3ccccc3O2)c1 (stereo unspecified),12.5%,–
CC(=O)Nc1ccc(S(=O)(=O)N2CCN(S(=O)(=O)c3cccs3)CC2)cc1,-11.5%,–
Cc1nc2ccccn2c(=O)c1NC(=O)c1cccs1,-6.71%,–
COc1ccc(S(=O)(=O)N2CCC(C(=O)N3CCOCC3)CC2)cc1OC,4.87%,–
CCCCn1c(N)c(N(CCC(C)C)C(=O)COC(=O)c2cccnc2OCC)c(=O)[nH]c1=O,4.51%,–
O=c1oc2c(CN3CCCCC3)c(O)ccc2c2c1CCCCC2,–,2.94 µM (active)
COc1ccc(C)cc1N(CC(=O)NC(C)c1ccccc1)S(C)(=O)=O (stereo unspecified),-4.34%,–
CN1CCN(NC(=O)Nc2ccc(Br)cc2)CC1,84%,–
Cc1ccc(NC(=O)COC(=O)CN2CCCCCC2=O)c(C)c1,19.1%,–
O=C(c1cccc(C(=O)N2CCN(c3ccc(F)cc3)CC2)c1)N1CCN(c2ccc(F)cc2)CC1,–,13.1 µM (active)
Cc1ccccc1CCNC(=O)C1CCC(=O)N(Cc2ccc(Cl)cc2)C1 (stereo unspecified),3.12%,–
